# Laboratory results reported in the supplement of paper PMC4166925.
# ± gives the standard deviation of the averaged measurements. In all, about 33,000 sequences were measured (“E-score (dimensionless, -0.5 to 0.5)”: median about -0.046, highest 2% from about 0.36 on). Many of the other results were omitted from the sample, so the highest values are more common in it than they were.
# Test system: T1, SpTbr T-box DNA-binding domain (GST fusion)
# T1 sequence: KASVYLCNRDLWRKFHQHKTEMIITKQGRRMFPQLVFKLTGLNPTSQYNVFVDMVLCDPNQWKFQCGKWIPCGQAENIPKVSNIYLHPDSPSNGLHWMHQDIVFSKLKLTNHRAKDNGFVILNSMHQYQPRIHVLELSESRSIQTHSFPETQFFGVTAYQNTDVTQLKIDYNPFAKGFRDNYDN
# Assay: PBM E-score of 8-mer (E-score (dimensionless, -0.5 to 0.5)); Tbr is Tbrain of the sea star Patiria miniata (Pm) or the sea urchin Strongylocentrotus purpuratus (Sp); higher = stronger binding preference
# Conditions: the construct has about 5 more residues each side
# Procedure, shortened: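 GST-fused Tbr T-box DNA-binding domains (the whole T-box plus about five flanking residues) were expressed in BL21 E. coli at 20 °C and purified by glutathione affinity chromatography. Universal Agilent oligonucleotide arrays were made double-stranded by primer extension, incubated with 200 nM protein in PBS (pH 7.5), then scanned and quantified. Every ungapped 8-mer was scored from probe intensities. The Universal PBM Analysis Suite gave each word an enrichment E-score, averaged over duplicate arrays.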
row,Sequence,PBM E-score of 8-mer
1,CTCCTCAG,-0.0357 ± 0.025
2,TGCGTGAA,0.3936 ± 0.0023
3,AGGTGGTG,0.34049 ± 0.00016
4,ATGCGAAC,0.154 ± 0.017
5,AAAGTAGA,-0.0436 ± 0.055
6,AGCGTGAT,0.28 ± 0.022
7,ATCGCACA,0.366 ± 0.0063
8,CCTTCACA,0.404 ± 0.0071
9,AGTGAGAG,0.3 ± 0.0092
10,CTGTTATA,0.137 ± 0.071
11,AATGTGCG,0.3287 ± 0.0028
12,CCGTTCAG,-0.113 ± 0.032
13,GGTGCGGA,0.404 ± 0.023
14,GGTCACAA,0.2073 ± 0.00096
15,GTGTGTCA,0.346 ± 0.0092
16,ACACCATC,0.3674 ± 0.0022
17,CACACTCG,0.426 ± 0.019
18,ATCGCGTA,0.13 ± 0.024
19,ATCGCAAC,0.232 ± 0.0099
20,TACGTTCA,-0.0963 ± 0.066
21,GACGCCTC,0.328 ± 0.017
22,TAACACTA,0.373 ± 0.042
23,CTCCAAGA,-0.0401 ± 0.032
24,AAACTGAG,-0.1 ± 0.018
25,ACACGTGC,0.3851 ± 0.0015

row,Sequence,PBM E-score of 8-mer
1,ATTGCGAC,-0.0335 ± 0.048
2,CCGCGAGA,0.224 ± 0.037
3,CTTCACGC,0.409 ± 0.01
4,AAGGTGCG,0.4522 ± 0.0011
5,AACTATAT,-0.0107 ± 0.13
6,ACGATCTC,0.0369 ± 0.034
7,TAAAGAAA,-0.13 ± 0.11
8,ATGTGACC,0.169 ± 0.046
9,GCTGATCA,0.179 ± 0.059
10,CCCAACTA,-0.164 ± 0.083
11,CGTGTGTC,0.172 ± 0.058
12,TGCATCAA,-0.0456 ± 0.044
13,ACACTCTA,0.325 ± 0.017
14,CCAACACG,0.232 ± 0.013
15,CAGTGTTA,0.31 ± 0.028
16,AAAGTAGC,-0.0267 ± 0.0034
17,AGGCCAAC,-0.0875 ± 0.028
18,GTAGAGAC,-0.094 ± 0.029
19,AAGTGCGT,0.203 ± 0.018
20,AGTAGCCC,-0.239 ± 0.026
21,ATCAGGTG,0.386 ± 0.015
22,CAACACCG,0.312 ± 0.0065
23,AAAGAGGG,-0.0825 ± 0.036
24,TAGTGCCA,0.195 ± 0.009
25,ATGCTCAC,0.277 ± 0.023

row,Sequence,PBM E-score of 8-mer
1,AGACCATG,-0.0594 ± 0.025
2,ACTGACAA,0.165 ± 0.0096
3,ACGTAGGG,-0.127 ± 0.051
4,GCTCTGTA,-0.199 ± 0.025
5,GCTGTGAA,0.4045 ± 0.0013
6,GTTGTCTA,-0.123 ± 0.027
7,TATGTACA,-0.174 ± 0.083
8,AGAGTGTG,0.375 ± 0.022
9,CTCTCCAC,0.0528 ± 0.073
10,CACAGCGC,0.0949 ± 0.014
11,ATATGTGA,0.242 ± 0.055
12,ACCCCCTG,0.0826 ± 0.062
13,AGCCAACT,-0.173 ± 0.045
14,AACACTAG,0.222 ± 0.049
15,CCTGCGAA,0.367 ± 0.0099
16,ACCTGTCT,0.104 ± 0.0037
17,ACTTCGAG,0.0665 ± 0.024
18,CGTTGAAG,0.0941 ± 0.031
19,AACCCCTG,-0.108 ± 0.043
20,ATGGTGGC,0.274 ± 0.028
21,CTCACCAC,0.218 ± 0.037
22,ATGTGTAA,0.342 ± 0.0099
23,ACAACCAT,0.0868 ± 0.041
24,CCAATTTC,0.0768 ± 0.033
25,CTGTGGTC,-0.0438 ± 0.0053

row,Sequence,PBM E-score of 8-mer
1,CCCACCAA,-0.0327 ± 0.016
2,AACACTTA,0.386 ± 0.031
3,AAAGTGTC,0.39331 ± 0.00039
4,AAGGAGAG,-0.168 ± 0.0067
5,AATGGACC,-0.2776 ± 0.0022
6,GCACCTAC,0.352 ± 0.025
7,AAGTGTGT,0.331 ± 0.0059
8,CAGTGCGG,0.107 ± 0.0036
9,CTCGCACC,0.451 ± 0.016
10,AGTGCTAT,0.243 ± 0.079
11,GTTCGCCA,0.158 ± 0.011
12,ACGCAGGC,-0.149 ± 0.011
13,ATCGCTCG,-0.0361 ± 0.046
14,ATCGCGAT,0.364 ± 0.011
15,AGATCTTC,0.0938 ± 0.043
16,ACGCGCGA,0.393 ± 0.023
17,ACACATCC,0.388 ± 0.024
18,CTTAACAC,0.429 ± 0.017
19,CCAATAAC,-0.0379 ± 0.13
20,CTCCACAG,-0.0194 ± 0.034
21,CGTTGTTA,0.142 ± 0.034
22,TTGTTAAA,0.184 ± 0.12
23,AAAGTGTG,0.441 ± 0.0064
24,GCACACGA,-0.113 ± 0.11
25,TCGTAGCA,0.128 ± 0.038

row,Sequence,PBM E-score of 8-mer
1,TCATTGAA,-0.129 ± 0.0043
2,ATCACCGC,-0.0213 ± 0.03
3,ACGGTGAG,0.0305 ± 0.02
4,ACTCGCTC,-0.0581 ± 0.083
5,ACACACCC,0.33 ± 0.0064
6,AAGGTTTG,-0.161 ± 0.046
7,CCTGGAGC,-0.16 ± 0.026
8,CACCTACA,0.371 ± 0.014
9,ATGTGTCG,0.385 ± 0.011
10,CCACCTAG,0.183 ± 0.046
11,CGGTGTTC,-0.0703 ± 0.07
12,ATGGGAGC,-0.168 ± 0.01
13,GGCGTGCA,0.0836 ± 0.055
14,GTACTTGA,0.0232 ± 0.044
15,CTTGTGAA,0.353 ± 0.034
16,ACGTATGC,0.0191 ± 0.0035
17,CGAGCACA,-0.0373 ± 0.063
18,ACGCCCAA,-0.049 ± 0.13
19,AGGTGTAT,0.281 ± 0.011
20,ATTTACCG,-0.131 ± 0.054
21,GCCCAATA,-0.142 ± 0.1
22,TACCTATA,-0.192 ± 0.0052
23,GGGGAGCA,-0.25 ± 0.0084
24,ACTCTCAC,0.285 ± 0.036
25,CACACGTC,0.451 ± 0.0092

row,Sequence,PBM E-score of 8-mer
1,GAGTGAGA,0.346 ± 0.023
2,AGCATTAT,0.00754 ± 0.061
3,ATCAGGAC,-0.3 ± 0.086
4,ACACCAAA,0.315 ± 0.013
5,ATGCCCAT,-0.184 ± 0.01
6,CCATGGAG,-0.231 ± 0.015
7,AAAGGTGC,0.414 ± 0.01
8,CGACTGCA,-0.155 ± 0.0016
9,ACAACACA,0.349 ± 0.0079
10,GTCACAAC,0.293 ± 0.0073
11,ACGCCTCA,0.331 ± 0.01
12,TACGTGAA,0.0338 ± 0.073
13,ATTCAAAT,-0.0886 ± 0.04
14,AGAGAGCT,-0.0758 ± 0.017
15,CCTTGGAG,-0.1541 ± 0.00054
16,TAACCAGA,-0.055 ± 0.015
17,AAGTGGGA,0.238 ± 0.037
18,CTTGACGC,0.324 ± 0.011
19,GAATCAGA,-0.0679 ± 0.055
20,CAAGTGTG,0.453 ± 0.0056
21,GTGTCATA,0.404 ± 0.022
22,CCAACACA,0.299 ± 0.017
23,ACAAGGTG,0.425 ± 0.0045
24,CGTATGCC,-0.271 ± 0.057
25,AACGTTAT,0.0135 ± 0.06

row,Sequence,PBM E-score of 8-mer
1,ACGGTTAC,-0.0916 ± 0.0079
2,ATTTGGCG,0.118 ± 0.03
3,CGTTAGCA,0.37 ± 0.0046
4,ATAGCACG,0.34 ± 0.0094
5,ACTTGTCA,0.4189 ± 0.00086
6,GCATCTAA,-0.0797 ± 0.077
7,AGTGTTTG,0.219 ± 0.041
8,CACAGCAG,-0.0256 ± 0.044
9,CGCGAGCA,0.275 ± 0.036
10,AAGGCGTC,0.372 ± 0.035
11,CCCAAATC,-0.108 ± 0.11
12,CACCTACC,0.394 ± 0.01
13,ATGTCGCA,0.231 ± 0.039
14,CGATACAG,-0.0251 ± 0.13
15,GTGCTAAC,0.432 ± 0.012
16,AGCCCCCT,-0.356 ± 0.013
17,CCCTATCA,0.0101 ± 0.042
18,ATACAGGG,-0.276 ± 0.015
19,CGCTTGAC,0.136 ± 0.0033
20,TATGTGAA,0.17 ± 0.07
21,CCTGCCTC,0.0708 ± 0.019
22,ATCACTTG,0.169 ± 0.064
23,AGTGTTGG,0.3684 ± 7.1e-06
24,CAGTGTGA,0.393 ± 0.0076
25,CGTGTCAC,0.362 ± 0.034

row,Sequence,PBM E-score of 8-mer
1,ACGGGCGG,-0.083 ± 0.0064
2,AGCATAGC,-0.135 ± 0.061
3,ACGTCGAC,0.0807 ± 0.016
4,GCTCCTAC,0.0646 ± 0.0047
5,AATCGCGT,0.194 ± 0.039
6,AGCTACAA,-0.161 ± 0.011
7,GTGCCCCA,-0.0876 ± 0.0044
8,CTAGTTTC,-0.105 ± 0.053
9,GTGTCGCA,0.367 ± 0.021
10,CGAGTATC,-0.139 ± 0.032
11,CATATCTA,-0.24 ± 0.025
12,CACACACG,0.233 ± 0.057
13,CCTGTGAG,0.24582 ± 4.2e-05
14,CTACTGTC,0.1 ± 0.024
15,CTGGTGTC,0.312 ± 0.033
16,AGAGTTTC,-0.243 ± 0.052
17,ACGTCACG,0.217 ± 0.057
18,CGTGAGAC,0.2491 ± 0.0021
19,GAAAGTGA,0.293 ± 0.039
20,GGAGGTGA,0.374 ± 0.035
21,GGTGACGA,0.418 ± 0.018
22,AAGAGTAT,-0.163 ± 0.024
23,AGAGTGTC,0.359 ± 0.0099
24,GACCTACC,-0.129 ± 0.006
25,AACCTTTA,0.000765 ± 0.041

row,Sequence,PBM E-score of 8-mer
1,GCTGTAAC,-0.0609 ± 0.029
2,AATGTCAG,0.0267 ± 0.006
3,GCTAGCAC,0.2678 ± 0.0018
4,ACACCCGC,0.3794 ± 0.0031
5,AGTGCGAG,0.408 ± 0.022
6,CAATAGAC,-0.0363 ± 0.07
7,CGTTAACA,0.4129 ± 0.0026
8,CGCGCGAC,0.284 ± 0.015
9,ATGTGATA,0.254 ± 0.024
10,TACACGAA,-0.0857 ± 0.046
11,ATGTGCGA,0.47362 ± 0.00026
12,GCTGACAA,0.227 ± 0.031
13,CGAGGGTA,-0.211 ± 0.033
14,AGACCCAC,0.0705 ± 0.1
15,AATCGCGC,0.332 ± 0.01
16,CACTTCAG,0.269 ± 0.049
17,ACGCGCCA,0.201 ± 0.019
18,GAGTAAAC,-0.0192 ± 0.019
19,AGACACCG,0.0814 ± 0.026
